Data on eight molecules can be found in PubChem BioAssay (NCI).

Common to all, as to assay: NCI-60 one-dose screen, 48 h (100 = growth as untreated, 0 = no growth, -100 = all killed)
One test has as its system NCI-H23 lung. The following applies: 10 µM unless noted.
Another test has as its system NCI-H226 lung. The following applies: 10 µM unless noted.
The subject of the next test is NCI-H322M lung. The following applies: 10 µM unless noted.
A further test concerns HOP-62 NSCLC. The following applies: 10 µM unless noted.
The test system of a further test is NCI-H460 lung. The following applies: 10 µM unless noted.
A further test deals with HOP-92 NSCLC. The following applies: 10 µM unless noted.
For the next test, the system named is NCI-H522 lung. The following applies: 10 µM unless noted.
The next test relates to A549/ATCC NSCLC. The conditions noted are these: 10 µM unless noted.
Another test relates to 786-0 renal. The following applies: 10 µM unless noted.
The test system of a further test is COLO 205 colon. The conditions noted are these: 10 µM unless noted.
A further test relates to DU-145 prostate. The following applies: 10 µM unless noted.
The subject of a further test is K-562 leukemia. The following applies: 10 µM unless noted.
A further test concerns MALME-3M melanoma. The conditions noted are these: 10 µM unless noted.
Another test relates to MDA-MB-231 breast. The conditions noted are these: 10 µM unless noted.
The next test concerns RXF 393 renal. The following applies: 10 µM unless noted.
For the next test, the system named is SF-268 CNS. The conditions noted are these: 10 µM unless noted.
The test system of another test is SF-295 CNS. The following applies: 10 µM unless noted.
In another test the test system is SF-539 CNS. The conditions noted are these: 10 µM unless noted.
Another test has as its system UACC-257 melanoma. The following applies: 10 µM.
Another test relates to M14 melanoma. The conditions noted are these: 10 µM unless noted.

Compounds without any hit were thinned out: in the full panel of roughly 83,000, 20% have a hit.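 Growth was measured after 48 h exposure to one concentration of compound in 96-well plates. Values under 10 count as active.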 Values without a mark were called inactive. Activity calls are given as the source filed them.

As for `COc1ccc2c(ccn2C(=O)N2c3ccccc3Sc3ccccc32)c1`, the growth was 40.3% in the test on NCI-H23 lung; 51.6% with NCI-H226 lung; 52.6% in the test with NCI-H322M lung; 35.3% with HOP-62 NSCLC; 14.2% in the test with NCI-H460 lung; 25.4% in the test with HOP-92 NSCLC. Further, the growth was -26.8% (active) in the test with NCI-H522 lung; 43.8% with A549/ATCC NSCLC; 50.1% in the test with 786-0 renal; -33.3% (active) in the test with COLO 205 colon; 28.2% in the test with DU-145 prostate; 18.7% in the test with K-562 leukemia. Also, the growth is 51.3% in the test with MALME-3M melanoma; 64.5% in the test with MDA-MB-231 breast; 12% in the test on RXF 393 renal; 63% in the test on SF-268 CNS; 16.5% in the test on SF-295 CNS; 11.6% in the test on SF-539 CNS. Also, the figures for the growth with UACC-257 melanoma and in the test with M14 melanoma were 70.3% and 21.8%, respectively.
With `O=C1c2c(c3c4cccnc4[nH]c3c3ccc4ccccc4c23)C(=O)N1CCN1CCNCC1`, the growth in the test with NCI-H23 lung was 81.6%; in the test on NCI-H226 lung, 89.4%; in the test on NCI-H322M lung, 88%; in the test with HOP-62 NSCLC, 63.6%; with NCI-H460 lung, 32.6%; with HOP-92 NSCLC, 85.3%. The growth in the test on NCI-H522 lung was 81.8%; with A549/ATCC NSCLC, 44%; with 786-0 renal, 52.7%; in the test with COLO 205 colon, 81.9%; with DU-145 prostate, 74.8%; in the test with K-562 leukemia it was -35.5% (active). For the same molecule, the growth in the test with MALME-3M melanoma is 92.3%; in the test on MDA-MB-231 breast, 89.9%; in the test on RXF 393 renal, 75.5%; in the test with SF-268 CNS, 78.3%; with SF-295 CNS, 84.2%; with SF-539 CNS, 73.8%. Moreover, the growth was 106% with UACC-257 melanoma and 64.4% in the test on M14 melanoma.
Take `CC(C)N=C(N/C(N)=N/c1nc2ccccc2s1)NC(C)C`: the growth with NCI-H23 lung was 47.5%; in the test on NCI-H226 lung it was 67.2%; with NCI-H322M lung, 62.2%; in the test on HOP-62 NSCLC, 55.4%; with NCI-H460 lung, 48.8%; in the test with HOP-92 NSCLC it was 30.8%. Further, the growth was 85.1% in the test on NCI-H522 lung; 69.3% in the test with A549/ATCC NSCLC; 58.5% in the test with 786-0 renal; 55.6% in the test on COLO 205 colon; 85.6% with DU-145 prostate; 23.1% in the test with K-562 leukemia. The growth is 75.4% in the test on MALME-3M melanoma; 56.3% with MDA-MB-231 breast; 51.9% with RXF 393 renal; 81.3% with SF-268 CNS; 43.8% with SF-295 CNS; 52.3% in the test with SF-539 CNS. The growth with UACC-257 melanoma is 87.9%; in the test with M14 melanoma, 58%.
On to `COc1ccc(N2CCN(C(=O)CSc3ccc(-c4nc5cc(C)c(C)cc5[nH]4)cn3)CC2)cc1`, for which the growth in the test with NCI-H23 lung is 54.5%; in the test on NCI-H226 lung it was 66.8%; in the test on NCI-H322M lung, 76.6%; in the test with HOP-62 NSCLC, 84.9%; in the test on NCI-H460 lung, 89.9%; in the test with HOP-92 NSCLC, 85%. In addition, the growth in the test with NCI-H522 lung is 36%; in the test on A549/ATCC NSCLC, 77.3%; in the test with 786-0 renal, 102%; in the test with COLO 205 colon, 60.2%; in the test with DU-145 prostate, 93.1%; in the test with K-562 leukemia it was 35.3%. For the same molecule, the growth was 69.9% with MALME-3M melanoma; 85.6% in the test on MDA-MB-231 breast; 93.6% in the test with RXF 393 renal; 99.3% with SF-268 CNS; 50.2% in the test with SF-295 CNS; 84% in the test on SF-539 CNS. In addition, the growth is 52.1% with UACC-257 melanoma and 53.9% in the test on M14 melanoma.
For the molecule `COc1cc(/C=C/C(=O)c2ccc(N3CCN(C)CC3)cc2)ccc1F`, the growth with NCI-H23 lung was 84.4%; with NCI-H226 lung, 67.3%; in the test with NCI-H322M lung, 84.2%; in the test with HOP-62 NSCLC it was 86.4%; in the test with NCI-H460 lung, 102%; with HOP-92 NSCLC, 54.3%. The growth was 97.2% with NCI-H522 lung; 76.7% with A549/ATCC NSCLC; 88.4% in the test on 786-0 renal; 64.9% in the test on COLO 205 colon; 88.3% in the test with DU-145 prostate; 7.19% (active) in the test on K-562 leukemia. The growth in the test with MALME-3M melanoma is 103%; in the test with MDA-MB-231 breast, 103%; with RXF 393 renal, 98.2%; in the test on SF-268 CNS, 97.8%; in the test with SF-295 CNS, 92.5%; with SF-539 CNS it was 65.6%. In addition, the results for the growth in the test on UACC-257 melanoma and in the test with M14 melanoma were 89.8% and 73.6%, respectively.
Take `CC(C)Sc1nc(NC2CC2)c(C#N)c(-c2ccccc2)n1`: the growth in the test with NCI-H23 lung was 67.5%; in the test on NCI-H226 lung, 69.8%; with NCI-H322M lung, 67.6%; in the test with HOP-62 NSCLC, 71.5%; in the test on NCI-H460 lung it was 54.5%; in the test with HOP-92 NSCLC, 76.1%. Besides, the growth was 89.2% with NCI-H522 lung; 62.9% with A549/ATCC NSCLC; 35% in the test on 786-0 renal; 79.6% in the test with COLO 205 colon; 99.1% with DU-145 prostate; 87.6% with K-562 leukemia. For the same molecule, the growth in the test with MALME-3M melanoma was 57.1%; with MDA-MB-231 breast, 82%; in the test with RXF 393 renal, 77.5%; in the test on SF-268 CNS, 95.8%; with SF-295 CNS it was 72%; in the test with SF-539 CNS, 82.2%. Also, the growth in the test on UACC-257 melanoma is 102%; with M14 melanoma it was 95.1%.
With `O=C1[C@H]2Cc3c([nH]c4ccccc34)[C@@H](c3ccc(Cl)cc3)N2C(=O)CN1C1CCN(Cc2c(Cl)cccc2Cl)CC1`, the growth in the test with NCI-H23 lung is 27.7%; in the test on NCI-H226 lung it was 81.6%; in the test with NCI-H322M lung, 103%; in the test on HOP-62 NSCLC, 84.9%; with NCI-H460 lung, 86%; in the test on HOP-92 NSCLC, 21.5%. Also, the growth in the test with NCI-H522 lung was 74.6%; with A549/ATCC NSCLC, 87.6%; in the test on 786-0 renal, -64% (active); in the test on COLO 205 colon, 103%; in the test on DU-145 prostate, 90.4%; in the test on K-562 leukemia, 81.6%. Moreover, the growth with MALME-3M melanoma was 65.8%; in the test with MDA-MB-231 breast, 53%; in the test with RXF 393 renal, 109%; in the test on SF-268 CNS, 85.6%; with SF-295 CNS, 73%; in the test on SF-539 CNS, 77.7%. In addition, the growth with UACC-257 melanoma was 102%; in the test with M14 melanoma, 84.5%.
In the case of `O=C(Nc1cc(Cl)cc(Cl)c1)Nc1nc2ccc([N+](=O)[O-])cc2s1`, the growth in the test with NCI-H23 lung was -37.7% (active); in the test on NCI-H226 lung it was -9.83% (active); with NCI-H322M lung, 9.2% (active); in the test on HOP-62 NSCLC it was -4.21% (active); in the test with NCI-H460 lung, 1.08% (active); in the test with HOP-92 NSCLC it was -6.65% (active). Further, the growth with NCI-H522 lung was 1.99% (active); in the test with A549/ATCC NSCLC, 9.1% (active); with 786-0 renal it was 11%; with COLO 205 colon, -49.2% (active); in the test with DU-145 prostate it was 16.9%; in the test with K-562 leukemia, 3.25% (active). Also, the growth in the test on MALME-3M melanoma is -8.59% (active); with MDA-MB-231 breast, -0.651% (active); with RXF 393 renal, -25% (active); in the test on SF-268 CNS, 15.4%; in the test with SF-295 CNS it was -57.2% (active); in the test on SF-539 CNS, 3.86% (active). In addition, the values for the growth in the test on UACC-257 melanoma and in the test with M14 melanoma were -14.5% (active) and -9.81% (active), respectively.
